# Columns and labels:
# Assay in all cases: DAPPL (digital affinity profiling via proximity ligation, sequencing); 10 mM Tris-HCl pH 7.5, 50 mM NaCl, 1 mM DTT, 4% glycerol, room temperature, 30 min; GST-TFs on glutathione beads, 16-mer random dsDNA library, 0.1% formaldehyde crosslink after washing; high values mean tight binding
# [1] = biological target: T1, FLI1 (Homo sapiens, UniProt Q01543 1-452); conditions: protein: recombinant; tags: N-terminal GST; dsDNA, one strand shown
# T1 sequence: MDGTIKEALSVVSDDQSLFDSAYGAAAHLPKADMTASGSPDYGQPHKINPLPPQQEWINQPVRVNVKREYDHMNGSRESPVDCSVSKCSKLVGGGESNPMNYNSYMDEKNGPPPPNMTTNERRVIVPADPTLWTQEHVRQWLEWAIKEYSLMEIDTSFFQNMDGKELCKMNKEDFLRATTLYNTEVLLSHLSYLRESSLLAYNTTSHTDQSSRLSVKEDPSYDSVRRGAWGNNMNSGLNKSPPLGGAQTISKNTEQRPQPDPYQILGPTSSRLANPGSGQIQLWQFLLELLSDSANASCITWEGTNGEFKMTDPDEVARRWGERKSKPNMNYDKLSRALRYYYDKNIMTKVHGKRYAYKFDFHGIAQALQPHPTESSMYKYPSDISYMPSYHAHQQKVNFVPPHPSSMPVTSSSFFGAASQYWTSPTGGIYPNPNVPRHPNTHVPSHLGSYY
# Method in brief: (§1)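 Human transcription factors were made in yeast as GST fusions, captured on glutathione beads and barcoded with DNA. With a tag-only sample included, the pool was incubated with 200 nmole of a random double-stranded 16-mer DNA library in Tris/NaCl/DTT/glycerol buffer at room temperature for 30 min, then crosslinked with 0.1% formaldehyde after washing, ligated by proximity, amplified and sequenced. For binding signal, each hexamer's read frequency for a factor is divided by its frequency for the tag-only sample.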
# [2] = biological target: T2, ELK1 (Homo sapiens, UniProt P19419 1-428); conditions: protein: recombinant; tags: N-terminal GST; dsDNA, one strand shown
# T2 sequence: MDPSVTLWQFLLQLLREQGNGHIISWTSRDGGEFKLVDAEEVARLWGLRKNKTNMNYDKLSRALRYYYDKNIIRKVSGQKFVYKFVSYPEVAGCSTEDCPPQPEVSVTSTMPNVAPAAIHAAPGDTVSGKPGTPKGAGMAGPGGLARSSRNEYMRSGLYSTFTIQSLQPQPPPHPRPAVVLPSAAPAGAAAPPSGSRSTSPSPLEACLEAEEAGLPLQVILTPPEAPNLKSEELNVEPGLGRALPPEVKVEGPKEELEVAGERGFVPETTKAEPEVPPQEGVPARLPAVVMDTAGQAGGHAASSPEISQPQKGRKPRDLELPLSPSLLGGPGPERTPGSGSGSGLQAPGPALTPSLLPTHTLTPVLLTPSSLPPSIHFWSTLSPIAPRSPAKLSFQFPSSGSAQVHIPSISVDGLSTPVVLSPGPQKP
# Method in brief: as §1
# [3] = biological target: T3, GABPA (Homo sapiens, UniProt Q06546 1-454); conditions: protein: recombinant; tags: N-terminal GST; dsDNA, one strand shown
# T3 sequence: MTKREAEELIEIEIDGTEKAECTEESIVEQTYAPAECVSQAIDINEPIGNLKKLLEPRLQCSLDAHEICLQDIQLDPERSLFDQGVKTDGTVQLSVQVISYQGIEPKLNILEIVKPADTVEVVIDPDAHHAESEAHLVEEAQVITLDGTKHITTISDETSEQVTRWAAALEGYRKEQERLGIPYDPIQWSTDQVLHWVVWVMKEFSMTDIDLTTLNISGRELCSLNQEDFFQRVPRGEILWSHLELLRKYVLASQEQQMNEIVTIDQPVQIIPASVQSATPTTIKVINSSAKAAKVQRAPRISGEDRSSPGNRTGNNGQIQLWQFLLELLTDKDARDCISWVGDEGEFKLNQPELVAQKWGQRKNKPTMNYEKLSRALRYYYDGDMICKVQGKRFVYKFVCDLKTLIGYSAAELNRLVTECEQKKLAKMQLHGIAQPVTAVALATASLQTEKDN
# Method in brief: as §1
# [4] = biological target: T4, ERG (Homo sapiens, UniProt P11308 1-479); conditions: protein: recombinant; tags: N-terminal GST; dsDNA, one strand shown
# T4 sequence: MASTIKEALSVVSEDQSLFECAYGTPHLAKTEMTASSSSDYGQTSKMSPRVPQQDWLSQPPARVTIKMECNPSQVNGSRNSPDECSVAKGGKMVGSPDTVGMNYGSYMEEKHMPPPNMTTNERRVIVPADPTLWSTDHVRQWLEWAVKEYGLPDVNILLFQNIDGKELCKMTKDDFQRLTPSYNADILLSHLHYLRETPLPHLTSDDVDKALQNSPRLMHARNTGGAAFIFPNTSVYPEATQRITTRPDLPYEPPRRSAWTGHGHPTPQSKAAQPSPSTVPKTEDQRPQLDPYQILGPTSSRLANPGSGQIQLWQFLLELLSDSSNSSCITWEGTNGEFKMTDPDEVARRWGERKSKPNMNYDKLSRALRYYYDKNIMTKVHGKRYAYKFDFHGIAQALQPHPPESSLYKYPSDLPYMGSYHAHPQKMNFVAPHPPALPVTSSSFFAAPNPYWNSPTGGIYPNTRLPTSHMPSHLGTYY
# Method in brief: as §1
# [5] = biological target: ELF1 (Homo sapiens, UniProt P32519 1-619); conditions: protein: recombinant; tags: N-terminal GST; dsDNA, one strand shown
# Method in brief: as §1
# [6] = biological target: T5, EHF (Homo sapiens, UniProt Q9NZC4 1-300); conditions: protein: recombinant; tags: N-terminal GST; dsDNA, one strand shown
# T5 sequence: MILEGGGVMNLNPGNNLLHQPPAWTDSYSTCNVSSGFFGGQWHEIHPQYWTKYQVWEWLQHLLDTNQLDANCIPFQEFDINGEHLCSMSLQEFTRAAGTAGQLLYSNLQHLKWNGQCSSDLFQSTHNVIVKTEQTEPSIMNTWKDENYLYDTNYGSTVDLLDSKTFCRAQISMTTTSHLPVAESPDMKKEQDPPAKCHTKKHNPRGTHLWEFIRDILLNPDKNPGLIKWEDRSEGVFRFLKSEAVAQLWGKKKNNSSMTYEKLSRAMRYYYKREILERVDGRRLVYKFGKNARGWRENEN
# Method in brief: as §1
# [7] = biological target: SPI1 (Homo sapiens, UniProt P17947 1-270); conditions: protein: recombinant; tags: N-terminal GST; dsDNA, one strand shown
# Method in brief: as §1
# [8] = biological target: SPIB (Homo sapiens, UniProt Q01892 1-262); conditions: protein: recombinant; tags: N-terminal GST; dsDNA, one strand shown
# Method in brief: as §1
# [9] = biological target: T6, ELK3 (Homo sapiens, UniProt P41970 1-407); conditions: protein: recombinant; tags: N-terminal GST; dsDNA, one strand shown
# T6 sequence: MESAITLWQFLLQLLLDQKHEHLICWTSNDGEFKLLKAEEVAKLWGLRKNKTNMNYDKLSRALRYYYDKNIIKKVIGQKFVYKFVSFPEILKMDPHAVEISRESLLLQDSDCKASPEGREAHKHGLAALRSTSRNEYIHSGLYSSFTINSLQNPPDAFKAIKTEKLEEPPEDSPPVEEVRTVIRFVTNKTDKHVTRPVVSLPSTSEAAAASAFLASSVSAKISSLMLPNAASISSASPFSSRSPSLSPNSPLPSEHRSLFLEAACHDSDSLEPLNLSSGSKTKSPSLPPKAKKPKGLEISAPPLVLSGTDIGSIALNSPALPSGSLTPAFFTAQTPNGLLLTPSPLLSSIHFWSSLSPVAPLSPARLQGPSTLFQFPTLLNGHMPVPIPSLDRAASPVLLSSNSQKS
# Method in brief: as §1
# [10] = biological target: T7, FEV (Homo sapiens, UniProt Q99581 1-238); conditions: protein: recombinant; tags: N-terminal GST; dsDNA, one strand shown
# T7 sequence: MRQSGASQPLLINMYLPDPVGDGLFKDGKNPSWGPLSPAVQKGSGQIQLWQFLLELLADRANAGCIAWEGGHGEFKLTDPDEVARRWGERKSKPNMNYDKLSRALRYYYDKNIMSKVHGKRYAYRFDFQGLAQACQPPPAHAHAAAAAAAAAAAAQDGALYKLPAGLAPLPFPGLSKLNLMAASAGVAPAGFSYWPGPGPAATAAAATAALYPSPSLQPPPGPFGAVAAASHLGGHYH
# Method in brief: as §1
# [11] = biological target: ETV5 (Homo sapiens, UniProt P41161 1-510); conditions: protein: recombinant; tags: N-terminal GST; dsDNA, one strand shown
# Method in brief: as §1
# [12] = biological target: HSF1 (Homo sapiens, UniProt Q00613 1-529); conditions: protein: recombinant; tags: N-terminal GST; chain copies: 3; dsDNA, one strand shown
# Method in brief: as §1
# [13] = biological target: T8, SPIC (Homo sapiens, UniProt Q8N5J4 1-248); conditions: protein: recombinant; tags: N-terminal GST; dsDNA, one strand shown
# T8 sequence: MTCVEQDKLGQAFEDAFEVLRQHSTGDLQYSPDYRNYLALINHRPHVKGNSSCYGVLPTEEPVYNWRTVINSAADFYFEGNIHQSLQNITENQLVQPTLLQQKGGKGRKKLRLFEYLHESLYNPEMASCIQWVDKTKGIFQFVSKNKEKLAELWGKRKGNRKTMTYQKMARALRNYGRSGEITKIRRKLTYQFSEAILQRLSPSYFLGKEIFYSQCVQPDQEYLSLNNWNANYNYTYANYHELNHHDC
# Method in brief: as §1
# [14] = biological target: ELF4 (Homo sapiens, UniProt Q99607 1-663); conditions: protein: recombinant; tags: N-terminal GST; dsDNA, one strand shown
# Method in brief: as §1
# [15] = biological target: T9, ELK4 (Homo sapiens, UniProt P28324-2 1-405); conditions: protein: recombinant; tags: N-terminal GST; dsDNA, one strand shown
# T9 sequence: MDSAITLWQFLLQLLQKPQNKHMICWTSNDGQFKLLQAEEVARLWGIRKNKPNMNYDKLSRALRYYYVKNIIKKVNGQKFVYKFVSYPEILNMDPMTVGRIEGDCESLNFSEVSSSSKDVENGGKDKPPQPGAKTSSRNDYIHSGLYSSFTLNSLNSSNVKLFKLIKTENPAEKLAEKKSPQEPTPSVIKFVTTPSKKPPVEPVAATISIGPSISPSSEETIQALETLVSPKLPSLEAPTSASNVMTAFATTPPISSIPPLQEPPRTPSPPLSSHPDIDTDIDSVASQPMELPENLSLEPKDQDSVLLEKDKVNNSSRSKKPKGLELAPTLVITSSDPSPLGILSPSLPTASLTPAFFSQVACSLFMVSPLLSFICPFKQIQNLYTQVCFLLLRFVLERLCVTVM
# Method in brief: as §1
# [16] = biological target: T10, ETV2 (Homo sapiens, UniProt O00321 1-342); conditions: protein: recombinant; tags: N-terminal GST; dsDNA, one strand shown
# T10 sequence: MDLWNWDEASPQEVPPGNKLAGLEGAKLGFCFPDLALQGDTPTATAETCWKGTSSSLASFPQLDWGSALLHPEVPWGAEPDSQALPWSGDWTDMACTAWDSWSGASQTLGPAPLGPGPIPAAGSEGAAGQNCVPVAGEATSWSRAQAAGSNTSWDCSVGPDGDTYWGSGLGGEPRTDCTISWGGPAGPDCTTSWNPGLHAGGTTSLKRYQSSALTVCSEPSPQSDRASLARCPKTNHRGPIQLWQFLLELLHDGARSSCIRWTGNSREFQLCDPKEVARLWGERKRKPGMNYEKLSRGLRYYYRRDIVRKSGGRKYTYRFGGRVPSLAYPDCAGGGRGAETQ
# Method in brief: as §1
# [17] = biological target: T11, ELF3 (Homo sapiens, UniProt P78545 1-371); conditions: protein: recombinant; tags: N-terminal GST; dsDNA, one strand shown
# T11 sequence: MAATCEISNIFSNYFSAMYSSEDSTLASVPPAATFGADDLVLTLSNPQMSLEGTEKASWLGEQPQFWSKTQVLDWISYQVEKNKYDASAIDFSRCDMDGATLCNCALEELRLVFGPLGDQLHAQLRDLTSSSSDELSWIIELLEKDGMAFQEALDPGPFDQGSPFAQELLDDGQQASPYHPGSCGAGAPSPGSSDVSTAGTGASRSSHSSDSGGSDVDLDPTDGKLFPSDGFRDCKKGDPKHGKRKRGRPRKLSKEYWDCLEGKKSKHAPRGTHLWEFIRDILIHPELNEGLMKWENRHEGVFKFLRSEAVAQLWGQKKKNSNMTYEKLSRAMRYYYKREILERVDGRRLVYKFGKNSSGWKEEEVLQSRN
# Method in brief: as §1
# [18] = biological target: CRX (Homo sapiens, UniProt O43186 1-299); conditions: protein: recombinant; tags: N-terminal GST; dsDNA, one strand shown
# Method in brief: as §1
# [19] = biological target: ETV1 (Homo sapiens, UniProt P50549 1-477); conditions: protein: recombinant; tags: N-terminal GST; dsDNA, one strand shown
# Method in brief: as §1
# Sequence of ETV1 (P50549 whole entry): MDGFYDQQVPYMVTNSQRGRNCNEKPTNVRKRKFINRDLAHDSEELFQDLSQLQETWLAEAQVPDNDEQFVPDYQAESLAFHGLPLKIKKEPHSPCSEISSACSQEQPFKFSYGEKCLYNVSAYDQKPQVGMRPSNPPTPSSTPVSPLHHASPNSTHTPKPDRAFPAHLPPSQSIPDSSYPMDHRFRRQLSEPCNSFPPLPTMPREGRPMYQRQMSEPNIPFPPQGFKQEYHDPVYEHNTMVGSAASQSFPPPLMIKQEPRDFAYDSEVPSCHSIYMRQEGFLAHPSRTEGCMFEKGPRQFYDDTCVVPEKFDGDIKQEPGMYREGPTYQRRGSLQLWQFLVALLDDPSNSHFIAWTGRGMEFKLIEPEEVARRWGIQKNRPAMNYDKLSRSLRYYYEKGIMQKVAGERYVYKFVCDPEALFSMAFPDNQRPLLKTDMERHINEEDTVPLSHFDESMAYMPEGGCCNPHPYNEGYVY
# Sequence of ETV5 (P41161 whole entry): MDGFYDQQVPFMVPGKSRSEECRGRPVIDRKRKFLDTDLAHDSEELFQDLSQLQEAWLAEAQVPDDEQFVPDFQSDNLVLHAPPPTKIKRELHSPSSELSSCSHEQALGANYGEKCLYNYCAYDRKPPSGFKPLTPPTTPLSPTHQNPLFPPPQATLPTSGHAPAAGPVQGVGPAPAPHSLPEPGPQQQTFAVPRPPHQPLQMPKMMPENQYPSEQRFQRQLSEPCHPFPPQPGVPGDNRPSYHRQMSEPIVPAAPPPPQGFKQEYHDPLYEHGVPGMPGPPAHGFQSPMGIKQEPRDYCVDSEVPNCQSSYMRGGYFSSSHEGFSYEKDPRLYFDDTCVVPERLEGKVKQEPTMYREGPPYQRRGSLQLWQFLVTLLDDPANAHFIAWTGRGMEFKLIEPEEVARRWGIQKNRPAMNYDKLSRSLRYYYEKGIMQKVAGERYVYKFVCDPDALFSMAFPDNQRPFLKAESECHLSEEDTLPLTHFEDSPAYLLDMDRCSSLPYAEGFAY
# Sequence of ELF1 (P32519 whole entry): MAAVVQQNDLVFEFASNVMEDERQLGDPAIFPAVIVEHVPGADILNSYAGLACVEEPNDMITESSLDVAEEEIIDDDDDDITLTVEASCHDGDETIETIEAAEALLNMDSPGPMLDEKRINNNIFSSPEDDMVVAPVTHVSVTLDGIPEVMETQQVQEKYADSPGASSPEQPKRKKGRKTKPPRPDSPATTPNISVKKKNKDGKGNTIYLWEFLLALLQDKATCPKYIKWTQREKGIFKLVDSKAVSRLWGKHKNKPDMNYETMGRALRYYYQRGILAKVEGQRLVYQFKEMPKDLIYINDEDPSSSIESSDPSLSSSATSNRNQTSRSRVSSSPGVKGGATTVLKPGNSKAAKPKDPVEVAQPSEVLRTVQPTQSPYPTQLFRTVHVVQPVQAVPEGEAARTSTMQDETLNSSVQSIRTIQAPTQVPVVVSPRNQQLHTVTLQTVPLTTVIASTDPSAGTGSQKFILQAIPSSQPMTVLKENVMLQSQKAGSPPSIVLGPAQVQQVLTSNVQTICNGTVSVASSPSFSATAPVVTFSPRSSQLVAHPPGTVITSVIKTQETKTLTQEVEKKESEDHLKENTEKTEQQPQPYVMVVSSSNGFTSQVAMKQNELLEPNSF
# Sequence of SPIB (Q01892 whole entry): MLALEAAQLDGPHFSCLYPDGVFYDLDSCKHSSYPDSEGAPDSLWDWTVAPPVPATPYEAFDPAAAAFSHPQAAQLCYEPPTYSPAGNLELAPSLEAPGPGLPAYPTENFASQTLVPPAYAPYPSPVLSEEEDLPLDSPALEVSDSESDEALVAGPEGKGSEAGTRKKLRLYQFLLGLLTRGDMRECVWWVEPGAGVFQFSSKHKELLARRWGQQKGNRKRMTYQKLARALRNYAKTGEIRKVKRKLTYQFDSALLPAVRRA
# Sequence of CRX (O43186 whole entry): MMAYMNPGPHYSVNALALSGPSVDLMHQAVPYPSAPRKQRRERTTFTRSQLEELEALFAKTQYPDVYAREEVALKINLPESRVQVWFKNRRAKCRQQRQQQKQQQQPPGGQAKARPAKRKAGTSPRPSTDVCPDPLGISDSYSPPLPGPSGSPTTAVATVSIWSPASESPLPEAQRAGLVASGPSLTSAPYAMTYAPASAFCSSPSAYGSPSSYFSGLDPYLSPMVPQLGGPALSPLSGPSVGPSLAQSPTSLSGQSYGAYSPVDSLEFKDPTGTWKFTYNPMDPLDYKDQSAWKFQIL
# Sequence of ELF4 (Q99607 whole entry): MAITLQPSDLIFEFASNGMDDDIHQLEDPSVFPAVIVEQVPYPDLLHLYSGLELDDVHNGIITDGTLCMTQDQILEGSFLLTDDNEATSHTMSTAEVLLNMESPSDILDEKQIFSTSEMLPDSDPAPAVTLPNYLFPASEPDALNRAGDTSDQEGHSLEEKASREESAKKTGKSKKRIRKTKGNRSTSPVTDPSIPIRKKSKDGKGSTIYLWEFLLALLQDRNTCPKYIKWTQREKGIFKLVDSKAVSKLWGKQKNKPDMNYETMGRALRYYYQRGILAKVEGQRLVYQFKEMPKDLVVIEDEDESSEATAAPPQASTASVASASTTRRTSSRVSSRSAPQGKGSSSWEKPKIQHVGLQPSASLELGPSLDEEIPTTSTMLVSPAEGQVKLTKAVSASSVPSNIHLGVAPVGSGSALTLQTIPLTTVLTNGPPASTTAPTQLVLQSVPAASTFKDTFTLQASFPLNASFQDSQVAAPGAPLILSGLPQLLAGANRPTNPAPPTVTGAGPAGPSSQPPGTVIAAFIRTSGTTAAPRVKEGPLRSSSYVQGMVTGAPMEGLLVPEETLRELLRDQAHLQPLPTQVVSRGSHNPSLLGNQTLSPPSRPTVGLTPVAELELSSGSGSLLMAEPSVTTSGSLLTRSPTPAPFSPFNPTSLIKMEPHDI
# Sequence of HSF1 (Q00613 whole entry): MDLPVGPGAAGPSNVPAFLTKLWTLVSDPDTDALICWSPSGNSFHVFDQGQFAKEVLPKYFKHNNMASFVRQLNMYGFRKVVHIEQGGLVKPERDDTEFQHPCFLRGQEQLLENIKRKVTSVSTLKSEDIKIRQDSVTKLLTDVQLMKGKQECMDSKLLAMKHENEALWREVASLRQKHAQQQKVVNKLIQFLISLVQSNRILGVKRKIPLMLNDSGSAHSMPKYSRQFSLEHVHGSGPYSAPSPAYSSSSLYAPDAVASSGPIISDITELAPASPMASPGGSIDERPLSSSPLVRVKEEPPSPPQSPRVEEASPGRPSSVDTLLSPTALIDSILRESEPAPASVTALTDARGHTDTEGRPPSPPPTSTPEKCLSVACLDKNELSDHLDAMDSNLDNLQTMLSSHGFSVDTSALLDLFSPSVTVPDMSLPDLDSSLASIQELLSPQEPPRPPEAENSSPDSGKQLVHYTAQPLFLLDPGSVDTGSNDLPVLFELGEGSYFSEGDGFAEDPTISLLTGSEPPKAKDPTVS
sequence,measurement,setting,value
AGTATC,binding signal,[1],"1.09 fold enrichment (6-mer frequency, TF over GST control)"
same,binding signal,[2],"1.13 fold enrichment (6-mer frequency, TF over GST control)"
same,binding signal,[3],"1.11 fold enrichment (6-mer frequency, TF over GST control)"
same,binding signal,[4],"1.08 fold enrichment (6-mer frequency, TF over GST control)"
same,binding signal,[5],"1.13 fold enrichment (6-mer frequency, TF over GST control)"
same,binding signal,[6],"1.19 fold enrichment (6-mer frequency, TF over GST control)"
same,binding signal,[7],"1.13 fold enrichment (6-mer frequency, TF over GST control)"
same,binding signal,[8],"1.2 fold enrichment (6-mer frequency, TF over GST control)"
same,binding signal,[9],"1.17 fold enrichment (6-mer frequency, TF over GST control)"
same,binding signal,[10],"1.12 fold enrichment (6-mer frequency, TF over GST control)"
same,binding signal,[11],"1.18 fold enrichment (6-mer frequency, TF over GST control)"
same,binding signal,[12],"1.03 fold enrichment (6-mer frequency, TF over GST control)"
same,binding signal,[13],"1.14 fold enrichment (6-mer frequency, TF over GST control)"
same,binding signal,[14],"1.12 fold enrichment (6-mer frequency, TF over GST control)"
same,binding signal,[15],"1.1 fold enrichment (6-mer frequency, TF over GST control)"
same,binding signal,[16],"1.26 fold enrichment (6-mer frequency, TF over GST control)"
same,binding signal,[17],"1.16 fold enrichment (6-mer frequency, TF over GST control)"
same,binding signal,[18],"1.03 fold enrichment (6-mer frequency, TF over GST control)"
same,binding signal,[19],"1.07 fold enrichment (6-mer frequency, TF over GST control)"

# — PMC7862700, “An all-to-all approach to the identification of sequence-specific readers for epigenetic DNA modifications on cytosine”
